According to PubChem BioAssay (Tox21):
Results filed as inconclusive are left out. Activity calls are given as the source filed them. Calls come from the whole dose curve.

The molecules below were run against Progesterone receptor (Homo sapiens) (UniProt P06401) (assay: qHTS assay to identify small molecule agonists of the progesterone receptor (PR) signaling pathway (AID 1346784; note: nearly all actives have a fitted effect of over 30% in size)). Settings: PR-UAS-bla HEK293T, beta-lactamase FRET ratio, 16 h; series mostly up to 92.4 µM; activation: at the top concentration.
Sequence of Progesterone receptor (Homo sapiens) (P06401 whole entry, looked up): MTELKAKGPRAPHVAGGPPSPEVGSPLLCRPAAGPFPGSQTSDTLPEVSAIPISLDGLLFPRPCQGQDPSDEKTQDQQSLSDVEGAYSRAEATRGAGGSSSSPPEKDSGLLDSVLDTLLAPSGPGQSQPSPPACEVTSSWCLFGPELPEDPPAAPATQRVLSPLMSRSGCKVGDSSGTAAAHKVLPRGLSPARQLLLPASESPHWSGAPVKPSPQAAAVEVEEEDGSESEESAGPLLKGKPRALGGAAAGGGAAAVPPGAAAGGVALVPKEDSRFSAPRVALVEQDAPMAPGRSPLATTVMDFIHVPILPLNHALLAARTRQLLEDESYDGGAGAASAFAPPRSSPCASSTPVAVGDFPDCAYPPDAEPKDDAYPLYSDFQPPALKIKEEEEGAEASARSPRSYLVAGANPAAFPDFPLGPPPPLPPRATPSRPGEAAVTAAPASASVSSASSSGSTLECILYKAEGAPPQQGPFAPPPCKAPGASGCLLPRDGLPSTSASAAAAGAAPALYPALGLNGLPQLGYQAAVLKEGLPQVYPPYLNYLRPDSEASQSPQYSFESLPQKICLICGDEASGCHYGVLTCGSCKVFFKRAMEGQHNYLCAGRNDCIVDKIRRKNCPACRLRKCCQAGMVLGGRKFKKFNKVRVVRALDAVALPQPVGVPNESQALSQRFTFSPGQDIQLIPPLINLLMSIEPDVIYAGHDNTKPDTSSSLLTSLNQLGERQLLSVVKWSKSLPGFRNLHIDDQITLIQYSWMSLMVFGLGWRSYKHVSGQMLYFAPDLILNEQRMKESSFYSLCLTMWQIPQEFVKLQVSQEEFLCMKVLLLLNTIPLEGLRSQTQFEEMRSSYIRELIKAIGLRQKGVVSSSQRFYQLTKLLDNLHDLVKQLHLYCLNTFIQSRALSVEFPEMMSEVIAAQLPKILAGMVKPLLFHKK
How it was run: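 Agonist qHTS: compounds pinned onto 3,000 PR-UAS-bla HEK 293T cells per well in charcoal-stripped serum medium, 16hr at 37C, then beta-lactamase activity measured by LiveBLAzer FRET fluorescence after 2 hours at room temperature.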
% is set by controls: 0 for no effect and ±100 for the full control effect.

Row | Structure (SMILES) | activation
1 | COc1cc(CNC(=O)CCCC/C=C/C(C)C)ccc1O | 0.772% (inactive)
2 | O=C(O)c1ccccc1-n1cc(C(=O)O)c(=O)c2cc(Nc3c(F)cc(F)cc3Cl)c(Cl)cc21 | -1.26% (inactive)
3 | O=C(Nc1ccccc1)c1cc([N+](=O)[O-])ccc1Cl | -3.1% (inactive)
4 | C[C@H]1C[C@H]2[C@@H]3CCC4=CC(=O)C=C[C@]4(C)[C@@]3(F)[C@@H](O)C[C@]2(C)[C@@]1(O)C(=O)COP(=O)(O)O | 5.74% (inactive)
5 | CC(C)CCCCCOC(=O)CS | -1.79% (inactive)
6 | O=c1[nH][nH]c2ccccc12 | -2.85% (inactive)
7 | C=C(C)C(=O)OCCCCCCCCCCOC(=O)C(=C)C | -1.52% (inactive)
8 | Cc1ccc(S(=O)(=O)NC(=O)NC2CCCC2)cc1 | -0.268% [at 42.5 µM] (inactive)
9 | O=C(N[C@@H](Cc1ccccc1)[C@@H](O)C(=O)N1C[C@@H](O)[C@@H](O)C1)c1cc2cc(Cl)ccc2[nH]1 | -5.49% (inactive)
10 | CCCCCCCCOCCCN | -7.06% (inactive)
11 | O=Cc1ccc([N+](=O)[O-])cc1 | -0.434% (inactive)
12 | CC(C)Oc1ccccc1O | 0.101% (inactive)
13 | CCCN(C1CCN(C(=O)C2CCNCC2)CC1)[C@@H]1CCc2ccc(OC)cc2C1 | -5.03% (inactive)
14 | CCCc1ccc(OC)cc1 | 0.617% (inactive)
15 | CCOc1cc(OCC)c(C(C)=O)cc1OCC | -0.97% (inactive)
16 | O=C(O)c1cc(C(=O)O)c(C(=O)O)cc1C(=O)O | 0% (inactive)
17 | Cc1cc(C)c(C)c(O)c1 | -0.726% (inactive)
18 | FC(F)(Cl)C(F)(Cl)Cl | 1.96% (inactive)
19 | CCc1ccc2c(c1)C(=O)c1ccccc1C2=O | -0.434% (inactive)
20 | Cc1c(-c2cccnc2)c2ccccc2n1CCCCC(=O)O | 1.13% (inactive)

Row | Structure (SMILES) | activation
21 | C=CCCC | -2.34% (inactive)
22 | CCC(C)C1N=C(C)C(C)S1 (centres undefined) | 0.737% (inactive)
23 | CCCCCCC/C=C/C=O | 0.212% (inactive)
24 | Clc1ccccc1-c1nc(-c2ccncc2)no1 | 5.11% [at 42.5 µM] (inactive)
25 | C=CC(=O)NC(C)(C)C | -4.01% (inactive)
26 | CC(C)CC(C)(C)C | 6.17% (inactive)
27 | COc1ccc(/C=C/c2cc(OC)cc(=O)o2)cc1 | 1.34% [at 42.5 µM] (inactive)
28 | C=Cc1ccc(C=C)cc1 | 4.2% (inactive)
29 | C(/C=C/C=C/Nc1ccccc1)=Nc1ccccc1 | -0.0368% (inactive)
30 | O=C(Nc1ccc2c(c1)Cc1ccccc1-2)C(F)(F)F | 3.91% (inactive)
31 | O=C(OCCN1CCOCC1)c1cccnc1Nc1cccc(C(F)(F)F)c1 | 10.9% [at 42.5 µM] (inactive)
32 | CC[C@H](NC(C)C)[C@H](O)c1ccc(O)c2[nH]c(=O)ccc12 | -1.51% [at 42.5 µM] (inactive)
33 | C1=COCCC1 | -0.52% (inactive)
34 | Clc1cc(Cl)c2c(c1)N=C1CCCCCN1C2 | -1.52% [at 42.5 µM] (inactive)
35 | COc1ccc(C(=O)c2ccc(C)cc2)c(O)c1 | -1.18% (inactive)
36 | CC(=O)S[C@H](C(=O)N[C@H]1Cc2ccccc2[C@H]2CCC[C@@H](C(=O)O)N2C1=O)C(C)C | -0.14% (inactive)
37 | CCCCCCOC(=O)c1ccccc1 | -3.25% (inactive)
38 | O=S(=O)(O)c1cc(Cl)c(Cl)cc1Cl | -2.55% (inactive)
39 | O=C1c2ccccc2C(=O)c2c1ccc(O)c2O | 10.5% [at 42.5 µM] (inactive)
